Drawing on PubChem BioAssay (NCATS), this text covers Potency for 40 compounds.

SMILES strings stand for the structures. Inconclusive results are not listed. Where a call stands in place of a potency, no number is given. Activity calls are given as the source filed them. Calls come from the whole dose curve; as a rule, active = well fitted cell-killing curve with a large enough effect; inconclusive = small, poorly fitted or top-dose-only effect, or effect the other way; inactive = no such curve, though single readings can be large or run the other way.
Potency is the fitted concentration of half-maximal effect.

The assay in a line: Quantitative High-Throughput drug screen in 47 multiple myeloma cell lines against the NCATS MIPE library collection: KMS34_JCRB cell viability assay (AID 1918985). Note: nearly all actives have a fitted effect of over 40% in size. The settings on record: KMS34 myeloma viability, CellTiter-Glo ATP luminescence, 48 h; series mostly up to 45.8 µM. The text has this: PI: Beverly A. Mock Ph.D.
Laboratory of Cancer Biology and Genetics,
Center for Cancer Research, National Cancer Institute,
National Institute of Health, Bethesda, Maryland
Drug resistance and disease progression are common in multiple myeloma (MM) patients, underscoring the need for new therapeutic combinations. […] We hypothesized that effective combinations would reduce MYC expression and enhance p16 activity. […] These preclinical data identify potentially useful drug combinations for evaluation in drug-resistant MM and reveal potential mechanisms of combined drug sensitivity.
Described herein is the primary MIPE qHTS used to cherrypick compounds. Validated compounds were then further tested for potential synergistic activiy.
[1] Peat TJ, Gaikwad SM, Dubois W, Gyabaah-Kessie N, Zhang S, Gorjifard S, Phyo Z, Andres M, Hughitt VK, Simpson RM, Miller MA, Girvin AT, Taylor A, Williams D, D'Antonio N, Zhang Y, Rajagopalan A, Flietner E, Wilson K, Zhang X, Shinn P, Klumpp-Thomas C, McKnight C, Itkin Z, Chen L, Kazandijian D, Zhang J, Michalowski AM, Simmons JK, Keats J, Thomas CJ, Mock BA. Drug combinations identified by high-throughput screening promote cell cycle transition and upregulate Smad pathways in myeloma. Cancer Lett. 2023 Aug 1;568:216284. doi: 10.1016/j.canlet.2023.216284. Epub 2023 Jun 24. PMID: 37356470; PMCID: PMC10408729.
SEQUENCE No. (e.g., 1, 2, 3, etc.); […] (e.g., Cells, Incubation, Reagent, etc.); VALUE and DESCRIPTION.
1; Cells; 5 uL; white, solid bottom 1536-well Greiner assay plate.
2; Compounds; 23 nL; Kalypsis pin tool (Wako USA) equipped with a 1536-well pin head to transfer to the assay plates.
3; Incubation; 48 hours; 37C incubation.
4; Reagent;5uL; CellTiter Glo (Promega).
5; Detector; 425V; Luminescence; Viewlux PerkinElmer.
NOTES (numbers refer to Sequence numbers above)
1. The cell-based screening methods employed in this study were like those previously published. Briefly, the corresponding myeloma cell lines were screened in 1,536-well plates with 500 cells, 5-uL per well for inhibition of cell viability (assessed by measuring ATP levels with CellTiterGlo).
2. NCATS MIPE 4.0 library of approved and investigational drugs were added using the Kalypsis pin tool. Wells treated with DMSO only for 100% viability and media only for 0% viability were used as controls.
3. The assay plates were covered and incubated for 48 hours in a 37C, 5% CO2 incubator with controlled humidity.
4. After 48 hours, CellTilter-GloTM luminescent substrate mix (Promega) reagent was added to the assay plate and plates we incubated for 5 min at room temperature.
5. Signal was measured as median relative luminescence units on a ViewLux (PerkinElmer) multiplate reader.
[1] Heske CM, Davis MI, Baumgart JT, Wilson K, Gormally MV, Chen L, Zhang X, Ceribelli M, Duveau DY, Guha R, Ferrer M, Arnaldez FI, Ji J, Tran HL, Zhang Y, Mendoza A, Helman LJ, Thomas CJ. Matrix Screen Identifies Synergistic Combination of PARP Inhibitors and Nicotinamide Phosphoribosyltransferase (NAMPT) Inhibitors in Ewing Sarcoma. Clin Cancer Res. 2017 Dec 1;23(23):7301-7311. doi: 10.1158/1078-0432.CCR-17-1121. Epub 2017 Sep 12. PMID: 28899971; PMCID: PMC6636827.
In general terms: ATP-based viability assays read luminescence as a measure of living cells.
In the case of `O=c1cc(-c2ccc(O)cc2)oc2cc(O)cc(O)c12`, the Potency is 13.2 µM (active).
Regarding `Cc1ccc(F)c(NC(=O)Nc2ccc(-c3cccc4[nH]nc(N)c34)cc2)c1`, the Potency was 26.4 µM (active).
The entry for `COc1ccc(Cc2ccc(NC(N)=O)cc2)cc1-c1cccc(Cl)c1` is “inactive”.
Take `CC(=O)Nc1ccc([C@H](C)C(=O)Nc2ncc(C(C)C)s2)cc1`: the Potency is 3.72 µM (active).
Then `CC(C)OC(=O)CCCC=CC[C@@H]1[C@H](C=C[C@@H](O)COc2cccc(C(F)(F)F)c2)[C@H](O)C[C@@H]1O`, with 13.2 µM (active).
On to `CCCCCN(C)CCC(O)(P(=O)(O)O)P(=O)(O)O`, for which the Potency result is “inactive”.
Then `C[N+]1(C)[C@@H]2CC(OC(=O)[C@H](CO)c3ccccc3)C[C@H]1[C@H]1O[C@@H]12` (stereo not given in full), with “inactive”; and `CC=C(C)C(=O)O[C@H]1C(C)=C[C@]23C(=O)[C@@H](C=C(CO)[C@@H](O)[C@]12O)[C@H]1[C@@H](C[C@H]3C)C1(C)C`, with 20.9 µM (active).
As for `N[C@H](CSC(c1ccccc1)(c1ccccc1)c1ccccc1)C(=O)O`, the Potency was 9.35 µM (active).
Turning to `NS(=O)(=O)c1cccc2c1C(=O)c1cccc(O)c1C2=O`, the Potency is 0.418 µM (active).
Then `CN1[C@@H]2CCC[C@@H]1CC(NC(=O)c1nn(C)c3ccccc13)C2` (stereo not given in full), with “inactive”; and `COc1ccc(-c2coc3cc(O)ccc3c2=O)cc1`, with “inactive”; and `CCCCCNC(=O)N1CCC(CN(Cc2ccc(Cl)cc2)Cc2ccc([N+](=O)[O-])s2)C1` (stereo not given), with 26.4 µM (active).
The entry for `O=c1c(-c2ccc(O)cc2)coc2cc(O[C@@H]3O[C@H](CO)[C@H](O)[C@H](O)[C@H]3O)ccc12` is “inactive”.
Then `CN(C)CCC=C1c2ccccc2COc2ccc(CC(=O)O)cc21`, with “inactive”; and `CC1(C)CCC[C@@]2(C)[C@@H]1CC[C@@]1(C)OC(=O)C[C@H]21`, with “inactive”.
In the case of `O=C(O)c1ccc(-c2c[nH]c3ncc(-c4ccccc4)cc23)cc1C1CCCC1`, the Potency is 14.8 µM (active).
Turning to `Clc1ccc(-c2nc3sccn3c2C=NOCc2ccc(Cl)c(Cl)c2)cc1`, the Potency entry is “inactive”.
For the compound `CCC(CC)[C@H](NC(C)=O)[C@@H]1[C@H](O)[C@@H](C(=O)O)C[C@@H]1N=C(N)N`, the Potency result was “inactive”.
As to `Clc1ccc(C(c2ccc(Cl)cc2)n2cc[n+](CC(OCc3ccc(Cl)cc3Cl)c3ccc(Cl)cc3Cl)c2)cc1` (stereo not given), the Potency is 16.6 µM (active).
The figure for `CC[C@@H]1C=C(C)C[C@H](C)C[C@H](OC)[C@H]2O[C@@](O)(C(=O)C(=O)N3CCCC[C@@H]3C(=O)O[C@H](C(C)=C[C@@H]3CC[C@H](Cl)[C@H](OC)C3)[C@H](C)[C@@H](O)CC1=O)[C@H](C)C[C@H]2OC` is 16.6 µM (active); for `CCc1ccc(OCc2ccccc2C(=O)Nc2ccc3nc(C)cc(N)c3c2)cc1` it is 7.43 µM (active).
Then `COc1cc2nc(-c3ccc(N4CCN(C)CC4)cc3)nc(NCCN3CCOCC3)c2cc1OC`, with 0.0209 µM (active); and `C=C1C(=O)OC(CCCCCCCC)C1C(=O)O` (stereo not given), with “inactive”; and `C=C1C(=O)OC2C=C(C)CCC=C(C)CCC12` (stereo not given), with 14.8 µM (active).
Then `COc1ccc(C2Sc3ccccc3N(CCN(C)C)C(=O)C2OC(C)=O)cc1` (stereo not given), with “inactive”; and `CC#CCn1c(N2CCC[C@@H](N)C2)nc2c1c(=O)n(Cc1nc(C)c3ccccc3n1)c(=O)n2C`, with 4.18 µM (active); and `C[N+](C)(C)CC(=O)O`, with “inactive”.
In the case of `O=C(O)c1ccc(-c2cc3cccnc3c(-c3ccc4nonc4c3)n2)cc1`, the Potency was 14.8 µM (active).
For the compound `NC[C@@H]1O[C@@H](O[C@H]2[C@@H](O)[C@H](O[C@@H]3[C@@H](O)[C@@H](N)C[C@H](N)[C@H]3O[C@H]3O[C@H](CN)[C@@H](O)[C@@H](O)[C@H]3N)O[C@H]2CO)[C@H](N)[C@@H](O)[C@@H]1O`, the Potency entry is “inactive”.
Then `COc1ccc(-c2oc3c(CC=C(C)C)c(OC4O[C@H](CO)[C@@H](O)[C@H](O)[C@@H]4O)cc(O)c3c(=O)c2OC2O[C@@H](C)[C@H](O)[C@@H](O)[C@@H]2O)cc1` (stereo not given in full), with 23.5 µM (active); and `CC(C)(Cc1ccc2ccccc2c1)NC[C@@H](O)COc1cccc(Cl)c1C#N`, with “inactive”.
Then `CC(C(=O)O)c1ccc(-c2ccccc2)c(F)c1` (stereo not given), with “inactive”; and `CCS(=O)(=O)N1CC(CC#N)(n2cc(-c3ncnc4[nH]ccc34)cn2)C1`, with 6.62 µM (active).
Then `O=c1c(O)c(-c2ccc(O)cc2)oc2cc(O)cc(O)c12`, with “inactive”.
Consider `C[C@H]1[C@H](NC(=O)C(=NOC(C)(C)C(=O)O)c2csc(N)n2)C(=O)N1S(=O)(=O)O`, for which the Potency result was “inactive”.
As to `O=C(O)c1ccccc1C(=O)Nc1ccc(-c2ccccc2)cc1`, the Potency result was “inactive”.
The figure for `COc1ccc(-c2cc(=O)c3c(O)cc(O)cc3o2)cc1O` is 20.9 µM (active).
Then `CC1(C)O[C@H]2C[C@@H]3[C@H]4CCC5=CC(=O)C=C[C@]5(C)[C@@]4(F)[C@@H](O)C[C@]3(C)[C@]2(C(=O)CO)O1`, with 0.0118 µM (active); and `CC(C)(C(=O)NCC(F)(F)C(F)(F)F)C(=O)N[C@@H]1C(=O)Nc2ccccc2-c2ccccc21`, with “inactive”.
